Activity calls are given as the source filed them. The calls were made as follows: active = hit-call score of the fitted dose curve at least 0.9, where 1 is the maximum; inactive = score below 0.9.
Assays:
[1] = ATG_E_Box_CIS: Attagene CIS-FACTORIAL HepG2 Assay for human Enhancer Box (E-box) (AID 2282936); conditions: HepG2 E-box cis-reporter transcription, actives raise or lower the signal
Summary of the method: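 Endogenous transcription factor activity was sensed in human HepG2 liver cells through transfected cis-promoter reporter units. After 24 h of dosing, total RNA was reverse-transcribed and reporter cDNA resolved by capillary electrophoresis.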

[2] = ATG_M_61_CIS: Attagene CIS-FACTORIAL HepG2 Assay for M61 Transcription Factor (Internal Marker) (AID 2282937); conditions: HepG2 Attagene CIS-FACTORIAL M61 internal marker reporter; actives raise or lower the signal
Summary of the method: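 Multiplexed reporter mRNA assay, HepG2 human hepatoma cells, 24 h treatment. Signal: FAM-labelled, HpaI-digested RT-PCR fragments by CE. Fit: bidirectional, baseline DMSO.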

[3] = ATG_EGR_CIS: Attagene CIS-FACTORIAL HepG2 Assay for human Early Growth Response 1 (EGR1) (AID 2282938); conditions: HepG2 Attagene CIS-FACTORIAL EGR reporter mRNA; actives raise or lower the signal
Summary of the method: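 Multiplexed cis-reporter system in human hepatoma HepG2 cells, transiently transfected. Cells are dosed for 24 h; reporter transcripts are amplified, fluorescently tagged and sized by capillary electrophoresis, with DMSO as negative control.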

[4] = ATG_M_19_CIS: Attagene CIS-FACTORIAL HepG2 Assay for M19 Transcription Factor (Internal Marker) (AID 2282939); conditions: HepG2 Attagene CIS-FACTORIAL M19 internal marker reporter; actives raise or lower the signal
Summary of the method: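 Transfect HepG2 with MRTU reporter library → dose chemical, 24 h → isolate total RNA, reverse-transcribe with oligo(dT) → PCR, 6-FAM label, HpaI cut (2 h, 37 C) → capillary electrophoresis. Bidirectional fit vs DMSO.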

[5] = ATG_ERE_CIS: Attagene CIS-FACTORIAL HepG2 Assay for Estrogen Response Element (ERE) (AID 2282940); conditions: HepG2 ERE cis-reporter, Attagene RNA transcript; actives raise or lower the signal
Summary of the method: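 Transient MRTU transfection of human HepG2; cis-element promoters; 24 h dosing; total RNA → RT (oligo dT) → PCR → 6-FAM primer extension → HpaI digest → CE fluorescence. Bidirectional fit, DMSO baseline.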

[6] = ATG_Ets_CIS: Attagene CIS-FACTORIAL HepG2 Assay for human Erythroblast Transformation Specific (ETS) (AID 2282941); conditions: HepG2 ETS cis-reporter transcription, actives raise or lower the signal
Summary of the method: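 Multiplexed reporter transcript profiling: HepG2, 24 h treatment, total RNA to cDNA, PCR, 6-FAM labelling, HpaI cut, capillary electrophoresis. Gain- or loss-of-signal fitted against DMSO.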

[7] = target: Hepatocyte nuclear factor 3-beta (Homo sapiens) (UniProt Q9Y261); test: ATG_FoxA2_CIS: Attagene CIS-FACTORIAL HepG2 Assay for human Forkhead box A2 (FOXA2) (AID 2282942); conditions: HepG2 cis-reporter transcription factor activity, 24 h; actives raise or lower the signal
Summary of the method: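 Multiplexed cis-element reporter assay in transiently transfected HepG2. Twenty-four hours post-dosing, RNA was reverse-transcribed, amplified, FAM-labelled, HpaI-digested and separated by CE. Activity gain or loss relative to DMSO.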

[8] = ATG_FoxO_CIS: Attagene CIS-FACTORIAL HepG2 Assay for human Forkhead box O (FoxO) (AID 2282943); conditions: HepG2 Attagene cis-reporter, FoxO element, mRNA; actives raise or lower the signal
Summary of the method: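 24 h chemical exposure, HepG2 with transient cis-MRTU transfection. RNA extraction, oligo(dT) RT, reporter-specific PCR, primer-extension labelling, HpaI digestion, CE fragment analysis; bidirectional fit, DMSO baseline.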

[9] = ATG_GATA_CIS: Attagene CIS-FACTORIAL HepG2 Assay for human GATA Binding Protein (AID 2282944); conditions: HepG2 GATA cis-element reporter, Attagene multiplex mRNA; actives raise or lower the signal
Summary of the method: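 Transient MRTU transfection, HepG2, 24 h compound exposure. Total RNA → oligo(dT) RT → PCR → 6-FAM primer extension → HpaI cut → CE. Bidirectional fit vs DMSO.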

[10] = ATG_GLI_CIS: Attagene CIS-FACTORIAL HepG2 Assay for human Zinc Finger Protein GLI1 (AID 2282945); conditions: HepG2, Attagene cis-factorial reporter mRNA, GLI element; actives raise or lower the signal
Summary of the method: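 HepG2 cells transiently transfected with cis-promoter multiplexed reporter units report endogenous transcription factor activity. After 24 h chemical exposure, reporter mRNA was quantified by RT-PCR, 6-FAM labelling, HpaI digestion and capillary electrophoresis, with bidirectional fitting against DMSO.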

[11] = ATG_GRE_CIS: Attagene CIS-FACTORIAL HepG2 Assay for human Glucocorticoid Response Elements (GRE) (AID 2282947); conditions: HepG2 GRE cis-reporter, Attagene multiplex mRNA; actives raise or lower the signal
Summary of the method: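 Cells (HepG2) bearing transfected cis-promoter reporter transcription units were treated with chemical for 24 hours. Reporter mRNA was measured via RT-PCR with capillary electrophoresis, and activity was fitted in both directions relative to DMSO.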

[12] = ATG_ISRE_CIS: Attagene CIS-FACTORIAL HepG2 Assay for human Interferon Regulatory Factor 1 (IRF1) binding to an Interferon-Stimulated Response Element (ISRE) (AID 2282948); conditions: HepG2 ISRE cis-reporter (Attagene), mRNA transcription readout; actives raise or lower the signal
Summary of the method: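 Signal reflects induction or loss of ISRE-linked reporter mRNA in transiently transfected HepG2 cells after a 24 h treatment, detected by fluorescent RT-PCR fragments on capillary electrophoresis and normalised to DMSO.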

[13] = ATG_M_32_CIS: Attagene CIS-FACTORIAL HepG2 Assay for M32 Transcription Factor (Internal Marker) (AID 2282949); conditions: HepG2 Attagene cis-factorial M32 reporter, mRNA; actives raise or lower the signal;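 also: background control marker of the multiplexed CIS panel rather than a real target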
Summary of the method: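 HepG2 human liver cells transiently transfected with cis-promoter-driven multiple reporter transcription units, dosed 24 h. Reporter mRNA quantified by RT-PCR, FAM-labelled primer extension, HpaI digest and capillary electrophoresis; bidirectional fit versus DMSO baseline.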

[14] = ATG_M_06_CIS: Attagene CIS-FACTORIAL HepG2 Assay for M06 Transcription Factor (Internal Marker) (AID 2282950); conditions: HepG2 Attagene CIS-FACTORIAL M06 internal marker reporter; actives raise or lower the signal
Summary of the method: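 Read-out is fluorescence of labelled reporter cDNA fragments resolved by capillary electrophoresis after RT-PCR. Cells: HepG2 carrying transfected cis-promoter reporter units, treated 24 h. Gain or loss of signal fitted relative to DMSO.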

[15] = target: Hypoxia-inducible factor 1-alpha (Homo sapiens) (UniProt Q16665); test: ATG_HIF1a_CIS: Attagene CIS-FACTORIAL HepG2 Assay for human Hypoxia Inducible Factor 1 (HIF1A) (AID 2282951); conditions: HepG2 Attagene cis-factorial HIF1a reporter transcription; actives raise or lower the signal
Summary of the method: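 Cis-element reporter constructs were transiently transfected into HepG2 cells, which were treated for 24 h; reporter RNA was reverse-transcribed, amplified, labelled and resolved by capillary electrophoresis.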

[16] = target: Hepatocyte nuclear factor 6 (Homo sapiens) (UniProt Q9UBC0); test: ATG_HNF6_CIS: Attagene CIS-FACTORIAL HepG2 Assay for human Hepatocyte Nuclear Factor 6 (HNF6) (AID 2282952); conditions: HepG2 Attagene cis-factorial HNF6 reporter transcription; actives raise or lower the signal
Summary of the method: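 First, HepG2 cells were transfected with the multiplexed cis reporter library and dosed with chemical for 24 h. Next, RNA was reverse-transcribed, PCR-amplified and fluorescently labelled. Finally, HpaI-digested fragments were read by capillary electrophoresis.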

[17] = target: Heat shock factor protein 1 (Homo sapiens) (UniProt Q00613); test: ATG_HSE_CIS: Attagene CIS-FACTORIAL HepG2 Assay for human Heat Shock Transcription Factor 1 (HSE) (AID 2282953); conditions: HepG2 HSE cis-reporter, Attagene RNA transcription; actives raise or lower the signal
Summary of the method: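 HepG2, transient MRTU transfection, cis-promoter reporters (endogenous TF activity). 24 h compound. RNA → oligo(dT) RT → PCR → 6-FAM primer extension → HpaI cut → CE. Bidirectional fit vs DMSO.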

[18] = ATG_MRE_CIS: Attagene CIS-FACTORIAL HepG2 Assay for human Metal Responsive Element (MRE) (AID 2282954); conditions: HepG2 MRE cis-reporter transcription, Attagene multiplex; actives raise or lower the signal
Summary of the method: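 Cells were transfected with cis-promoter reporter transcription units, then dosed for 24 h. RNA was reverse-transcribed, amplified, fluorescently labelled and resolved by capillary electrophoresis, and activity was fitted in both directions relative to DMSO.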

[19] = ATG_PBREM_CIS: Attagene CIS-FACTORIAL HepG2 Assay for human Phenobarbital-responsive Enhancer Module (PBREM) (AID 2282955); conditions: HepG2 PBREM cis-reporter, Attagene multiplexed transcription; actives raise or lower the signal
Summary of the method: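 Multiplexed cis-reporter readout in human hepatoma HepG2 cells; PBREM-regulated transcript quantified after 24 h exposure by fluorescent RT-PCR fragment analysis. Signal changes up or down fitted relative to DMSO.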

Measured: outcome

Sequence of Hepatocyte nuclear factor 6 (Homo sapiens) (Q9UBC0 whole entry, looked up, the tested form may be a part): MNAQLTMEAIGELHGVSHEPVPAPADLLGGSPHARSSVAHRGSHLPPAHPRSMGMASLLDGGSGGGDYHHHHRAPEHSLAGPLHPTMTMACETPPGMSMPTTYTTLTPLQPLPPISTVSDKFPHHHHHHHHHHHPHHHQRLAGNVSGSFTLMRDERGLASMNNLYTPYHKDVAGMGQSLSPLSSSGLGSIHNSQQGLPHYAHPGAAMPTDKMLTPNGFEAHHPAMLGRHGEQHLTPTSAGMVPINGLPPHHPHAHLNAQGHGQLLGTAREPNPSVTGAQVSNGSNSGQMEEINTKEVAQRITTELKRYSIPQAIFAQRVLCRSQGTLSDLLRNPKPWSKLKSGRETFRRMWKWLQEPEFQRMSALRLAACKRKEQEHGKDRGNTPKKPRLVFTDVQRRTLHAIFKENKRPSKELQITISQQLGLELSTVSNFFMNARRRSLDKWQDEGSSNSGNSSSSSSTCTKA
Sequence of Hypoxia-inducible factor 1-alpha (Homo sapiens) (Q16665 whole entry, looked up): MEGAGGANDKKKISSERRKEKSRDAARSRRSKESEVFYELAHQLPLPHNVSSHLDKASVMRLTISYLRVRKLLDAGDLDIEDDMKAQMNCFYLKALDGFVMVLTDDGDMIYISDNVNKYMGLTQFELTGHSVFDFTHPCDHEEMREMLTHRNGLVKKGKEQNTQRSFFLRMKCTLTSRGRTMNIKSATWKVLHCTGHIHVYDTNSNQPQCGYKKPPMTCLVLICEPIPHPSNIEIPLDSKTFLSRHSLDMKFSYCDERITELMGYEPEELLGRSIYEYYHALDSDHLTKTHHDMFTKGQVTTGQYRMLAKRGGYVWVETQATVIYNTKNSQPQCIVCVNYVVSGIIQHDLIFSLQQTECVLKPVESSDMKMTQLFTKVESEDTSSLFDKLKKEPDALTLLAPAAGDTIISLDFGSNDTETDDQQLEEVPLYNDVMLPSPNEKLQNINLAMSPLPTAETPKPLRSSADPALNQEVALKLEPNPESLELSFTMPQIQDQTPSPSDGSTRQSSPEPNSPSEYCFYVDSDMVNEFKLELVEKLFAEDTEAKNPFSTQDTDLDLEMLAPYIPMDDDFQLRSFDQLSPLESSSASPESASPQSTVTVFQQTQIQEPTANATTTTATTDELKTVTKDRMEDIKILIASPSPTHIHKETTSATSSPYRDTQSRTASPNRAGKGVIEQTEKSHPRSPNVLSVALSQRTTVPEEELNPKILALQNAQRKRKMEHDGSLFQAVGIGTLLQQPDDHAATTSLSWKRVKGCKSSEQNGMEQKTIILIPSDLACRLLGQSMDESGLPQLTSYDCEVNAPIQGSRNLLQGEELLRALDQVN
Sequence of Hepatocyte nuclear factor 3-beta (Homo sapiens) (Q9Y261 whole entry, looked up): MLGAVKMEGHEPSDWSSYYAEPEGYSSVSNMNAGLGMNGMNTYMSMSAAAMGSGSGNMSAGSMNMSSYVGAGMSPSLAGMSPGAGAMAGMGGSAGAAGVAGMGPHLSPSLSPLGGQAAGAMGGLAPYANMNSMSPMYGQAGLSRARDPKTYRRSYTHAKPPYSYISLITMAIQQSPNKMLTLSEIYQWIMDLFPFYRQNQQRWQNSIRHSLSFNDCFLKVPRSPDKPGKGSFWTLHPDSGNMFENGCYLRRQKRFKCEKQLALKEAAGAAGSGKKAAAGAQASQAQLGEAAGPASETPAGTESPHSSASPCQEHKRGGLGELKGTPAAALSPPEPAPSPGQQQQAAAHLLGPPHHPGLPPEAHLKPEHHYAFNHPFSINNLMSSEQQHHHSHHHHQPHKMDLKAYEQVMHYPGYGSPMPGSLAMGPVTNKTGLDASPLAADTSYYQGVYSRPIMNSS
Sequence of Heat shock factor protein 1 (Homo sapiens) (Q00613 whole entry, looked up): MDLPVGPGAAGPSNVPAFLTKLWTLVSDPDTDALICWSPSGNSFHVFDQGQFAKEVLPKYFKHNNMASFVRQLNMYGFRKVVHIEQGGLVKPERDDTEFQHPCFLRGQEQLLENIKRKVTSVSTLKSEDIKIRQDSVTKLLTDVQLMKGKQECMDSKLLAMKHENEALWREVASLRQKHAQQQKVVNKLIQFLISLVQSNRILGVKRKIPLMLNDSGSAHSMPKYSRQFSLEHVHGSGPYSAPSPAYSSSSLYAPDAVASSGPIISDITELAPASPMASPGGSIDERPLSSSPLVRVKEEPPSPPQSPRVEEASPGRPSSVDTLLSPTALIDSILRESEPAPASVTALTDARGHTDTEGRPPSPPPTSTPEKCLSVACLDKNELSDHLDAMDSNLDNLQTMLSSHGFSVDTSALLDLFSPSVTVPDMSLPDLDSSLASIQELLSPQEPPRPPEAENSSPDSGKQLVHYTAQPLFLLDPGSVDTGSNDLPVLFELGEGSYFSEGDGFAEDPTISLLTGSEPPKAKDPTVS

CC(C)c1ccc(C=O)cc1
inactive: [1] | [2] | [3] | [4] | [5] | [6] | [7] | [8] | [9] | [10] | [11] | [12] | [13] | [14] | [15] | [16] | [17] | [18] | [19]

NC(CO)(CO)CO
inactive: [1] | [2] | [3] | [4] | [5] | [6] | [7] | [8] | [9] | [10] | [11] | [12] | [13] | [14] | [15] | [16] | [18] | [19]

CC(C)CCCCCOC(=O)CCS
inactive: [1] | [2] | [3] | [4] | [5] | [6] | [7] | [8] | [9] | [10] | [11] | [12] | [13] | [14] | [15] | [16] | [17] | [18] | [19]

CCCCCCCCC(=O)OCC
inactive: [1] | [2] | [3] | [4] | [5] | [6] | [7] | [8] | [9] | [10] | [11] | [12] | [13] | [14] | [15] | [16] | [18]
